# PubChem BioAssay (NCI)
# Compounds without any hit were thinned out: in the full panel of roughly 83,000, 20% have a hit.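 Method: cells in 96-well plates; compound added at one concentration; 48 h incubation; percent growth measured; values under 10 scored active.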 A number with no mark means an inactive call. The source made the active and inactive calls.
# Tests used:
# Assay in all cases: NCI-60 one-dose screen, 48 h (100 = growth as untreated, 0 = no growth, -100 = all killed)
# Settings in all cases: 10 µM unless noted
# MALME-3M melanoma = system: MALME-3M melanoma
# MDA-MB-231 breast = system: MDA-MB-231 breast
# RXF 393 renal = system: RXF 393 renal
# SF-268 CNS = system: SF-268 CNS
# SF-295 CNS = system: SF-295 CNS
# SF-539 CNS = system: SF-539 CNS
# UACC-257 melanoma = system: UACC-257 melanoma
# M14 melanoma = system: M14 melanoma
# HCT-15 colon = system: HCT-15 colon
# K-562 leukemia = system: K-562 leukemia
Compound,growth (MALME-3M melanoma),growth (MDA-MB-231 breast),growth (RXF 393 renal),growth (SF-268 CNS),growth (SF-295 CNS),growth (SF-539 CNS),growth (UACC-257 melanoma),growth (M14 melanoma),growth (HCT-15 colon),growth (K-562 leukemia)
CCOC(=O)c1c(Nc2ccccc2)nn2c(-c3ccco3)c(C#N)cnc12,94.9%,80%,82.1%,80.5%,76.7%,42%,112%,107%,91.5%,–
CN(C)c1ccc(/C=C2\Cc3c(F)ccc(Br)c3C2=O)cc1,92.8%,90.8%,108%,101%,101%,97.5%,91.3%,–,96.9%,98.4%
C[C@@H]1CN(c2ccc3ncc(C#Cc4cncc(C(=O)Nc5ccc(CN6CCN(C)CC6)c(C(F)(F)F)c5)c4)n3n2)C[C@H](C)O1,-68.9% (active),-24.9% (active),-92.1% (active),-60.3% (active),0.595% (active),-96.1% (active),-19.1% (active),–,-17.2% (active),-11.8% (active)
Clc1ccc2oc3c(NCCCn4ccnc4)c4ccccc4nc3c2c1,57.1%,27.1%,23.9%,38.3%,30.2%,24.3%,78.3%,–,13%,4.86% (active)
O=C1c2c(c3c4cccnc4[nH]c3c3ccc4ccccc4c23)C(=O)N1CCO,114%,78.8%,101%,78.4%,50.9%,78.7%,92.7%,–,72.1%,51.4%
O=C1Nc2ccccc2Oc2ccc(S(=O)(=O)CC3CO3)cc21 (stereo not given),87.7%,48.4%,58.1%,80.2%,66.3%,69.7%,65%,–,21.2%,18%
Cc1nc(-c2cc3ccccc3oc2=O)ccc1C(=O)/C=C/c1ccc(Cl)c(Cl)c1,96.9%,95.5%,119%,99.8%,95.7%,92.5%,120%,–,107%,103%
c1ccc(CNc2ncnc3ccc(-c4cnc5[nH]ncc5c4)cc23)cc1,103%,63.7%,33.8%,58.2%,74.1%,69.9%,95.4%,–,77%,–
O=C(N/N=C/c1ccc([N+](=O)[O-])s1)c1[nH]c2ccc(Br)cc2c1-c1ccccc1,14.8%,-24.1% (active),39.3%,36.4%,23.8%,-21.2% (active),58%,–,4.77% (active),5.34% (active)
CC1=C(C)C(=O)C(Nc2cccc(C(F)(F)F)c2)=C(Cl)C1=O,94.4%,19%,97.8%,94.3%,96.2%,93.4%,78.5%,–,65.7%,3.78% (active)
Nc1nc(N)c2c(n1)NC(c1ccc(C(F)(F)F)cc1)CC(c1ccc(Nc3nc(NCCO)nc(Nc4ccc(Cl)cc4)n3)cc1)=N2 (stereo not given),-79% (active),-59.4% (active),-78.8% (active),-29.4% (active),-79.5% (active),-86.2% (active),74.1%,–,-54.4% (active),1.08% (active)
Cc1ccc2ccc3ccc(C)nc3c2n1.Cc1ccc2ccc3ccc(C)nc3c2n1.Oc1c(Cl)cc(Cl)c2ccc(CN3CCCCC3)nc12.[Ru],-85.1% (active),-84% (active),-84.1% (active),-54.8% (active),-84.2% (active),-88.2% (active),-69.4% (active),-94.1% (active),-81.3% (active),–
O=C(N/N=C/c1ccco1)c1[nH]c2ccc(Br)cc2c1-c1ccccc1,54.9%,6.62% (active),62.2%,29.9%,21.8%,-15.1% (active),72.5%,–,10.4%,8.75% (active)
CC(C)Sc1nc(Nc2ccc(S(N)(=O)=O)cc2)c(C#N)c(-c2ccc(F)cc2)n1,14.8%,38.6%,–,39.1%,–,–,93.3%,17.9%,43.5%,36.3%
COc1cc2nc(-c3ccc(C)cc3)cc(OCCCNCC3CCCO3)c2cc1OC (stereo not given),50%,59.1%,59.6%,79.7%,59.9%,73.7%,17.8%,–,38%,43.6%
Cc1c(NC(=O)CSc2nc3sc4c(c3c(=O)n2-c2ccc(Cl)cc2)CCCC4)c(=O)n(-c2ccccc2)n1C,102%,93.4%,104%,80.3%,95.5%,89.5%,102%,–,93.3%,90.2%
N#Cc1nc(-c2ccccc2)oc1S(=O)(=O)N1CCCCC1,-68.8% (active),20.6%,-71.8% (active),110%,107%,77.3%,94.1%,-15.2% (active),-35.3% (active),–
Nc1c(C(=O)c2ccc(Br)cc2)oc2nc(-c3cnccn3)cc(-c3cccs3)c12,102%,101%,96.6%,104%,99.6%,98.8%,103%,–,97.7%,92.7%
CCCC(=O)NC(c1ccc(N(CC)CC)cc1)c1cc(C)c2cccnc2c1O (stereo not given),16%,43.9%,43.1%,27.6%,17.6%,11.3%,24.9%,–,29.5%,14.6%
COc1ccccc1/C=C/C=N/NC1=NC2C(S1)N(C)C(=O)N2C (stereo not given),43.8%,40%,-20.8% (active),52%,16.2%,5.56% (active),78.8%,–,30.4%,9.44% (active)
CS(=O)(=O)Nc1ccc(-c2nn(-c3ccc(S(C)(=O)=O)cc3)cc2/C=C/C(=O)c2ccc(NC(=O)CO[N+](=O)[O-])cc2)cc1,107%,93.4%,95%,108%,97.2%,101%,103%,–,99.6%,102%
CN1CCc2c(sc3ncnc(N/N=C/c4ccc(Cl)c(Cl)c4)c23)C1,38.6%,13.7%,42.1%,61.1%,34.7%,-61.6% (active),92.4%,–,3.04% (active),27.4%
Clc1ccc2c(NCCCN3CCOCC3)c3oc4ccccc4c3nc2c1,40.6%,33.8%,29.1%,48.6%,31.3%,26.5%,87.4%,–,21.6%,13.2%
C=CCn1c(SCC(=O)c2ccc(Br)cc2)nnc1-c1c[nH]c2ccccc12,90.7%,96.9%,113%,102%,93.2%,91.8%,108%,–,99%,85.5%
O=C(CN1CCOCC1)NNc1ncnc2ccccc12,-74.5% (active),2.91% (active),-39.7% (active),97.4%,95.9%,82.1%,86.3%,–,70.8%,0.401% (active)
CCOC(=O)c1c(Nc2ccccc2)nn2c(N)c(C#N)c(-c3ccc(OC)cc3)nc12,61.1%,78.1%,46%,61.9%,42.8%,52.1%,95.4%,78.6%,84.6%,–
Cc1sc2c(c1C)c(=O)nc1c(-c3nc(-c4ccc(F)cc4)no3)n[nH]n12,96.6%,95.5%,120%,103%,98.4%,93.7%,105%,–,92.5%,103%
